Hit rate of the full screen: of about 5,500 compounds, about 2,000 (36%) were called active. Another 18% or so got no clear call; they are omitted. Rule as the data show it: active = normalized growth mostly below about 0.91 (no sharp cut-off); inconclusive = no clear call, values can overlap the other calls; inactive = mostly above about 0.92. Some of the results follow.
Test: chemical genetic growth profiling, strain panel (AID 1159580);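 also: tested at 20 µM; growth read once vehicle control cultures reached saturation at 30 °C; 1 = growth at the plate median or of vehicle wells; lower values mean less growth of the strain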
Conditions: growth OD

Measured: normalized growth

C/C=C/c1ccc2c(c1)OCO2
inactive: S. cerevisiae deletion strains, locus YJR075W, strain HOC1, active compounds read low 1.01 | S. cerevisiae deletion strains, locus YKL009W, strain mrt4, active compounds read low 1.02 | S. cerevisiae deletion strains, locus YKL068W, active compounds read low 1 | S. cerevisiae deletion strains, locus YKL085W, strain MDH1 (second series), active compounds read low 1.01 | S. cerevisiae deletion strains, locus YKL085W, strain MDH1, active compounds read low 1.01 | S. cerevisiae deletion strains, locus YKL160W, strain elf1, active compounds read low 1 | S. cerevisiae deletion strains, locus YKL190W, strain CNB1, active compounds read low 1.01 | S. cerevisiae deletion strains, locus YKR001C, strain vps1, active compounds read low 1.05 | S. cerevisiae deletion strains, locus YKR026C, strain gcn3, active compounds read low 0.997 | S. cerevisiae deletion strains, locus YKR091W, strain srl3, active compounds read low 1.01 | S. cerevisiae deletion strains, locus YLL001W, strain dnm1, active compounds read low 1.01 | S. cerevisiae deletion strains, locus YLL026W, active compounds read low 1.02 | S. cerevisiae deletion strains, locus YLL041C, strain sdh2, active compounds read low 1.02 | S. cerevisiae deletion strains, locus YLR027C, strain aat2, active compounds read low 1.02 | S. cerevisiae deletion strains, locus YLR039C, strain RIC1, active compounds read low 1.07 | S. cerevisiae deletion strains, locus YLR058C, strain SHM2, active compounds read low 1.01 | S. cerevisiae deletion strains, locus YLR102C, strain apc9, active compounds read low 1.01 | S. cerevisiae deletion strains, locus YLR113W, strain HOG1, active compounds read low 0.976 | S. cerevisiae deletion strains, locus YLR221C, strain rsa3, active compounds read low 0.994 | S. cerevisiae deletion strains, locus YLR258W, strain gsy2, active compounds read low 1.02 | S. cerevisiae deletion strains, locus YLR262C, strain YPT6 (second series), active compounds read low 1 | S. cerevisiae deletion strains, locus YLR262C, strain YPT6, active compounds read low 1.05 | S. cerevisiae deletion strains, locus YLR268W, strain sec22, active compounds read low 1.04 | S. cerevisiae deletion strains, locus YLR320W, strain mms22, active compounds read low 1.01 | S. cerevisiae deletion strains, locus YLR330W, strain CHS5, active compounds read low 1.02 | S. cerevisiae deletion strains, locus YLR342W, strain FKS1 (second series), active compounds read low 1.03 | S. cerevisiae deletion strains, locus YLR342W, strain FKS1, active compounds read low 1.02 | S. cerevisiae deletion strains, locus YLR357W, strain rsc2, active compounds read low 1.03 | S. cerevisiae deletion strains, locus YLR370C, strain arc18, active compounds read low 1.02 | S. cerevisiae deletion strains, locus YLR371W, strain rom2, active compounds read low 1.01 | S. cerevisiae deletion strains, locus YLR384C, strain iki3, active compounds read low 1.03 | S. cerevisiae deletion strains, locus YLR418C, strain cdc73, active compounds read low 1 | S. cerevisiae deletion strains, locus YML016C, strain PPZ1, active compounds read low 1.01 | S. cerevisiae deletion strains, locus YML032C, strain rad52, active compounds read low 0.996 | S. cerevisiae deletion strains, locus YML120C, strain ndi1, active compounds read low 1.03 | S. cerevisiae deletion strains, locus YML124C, strain tub3, active compounds read low 1 | S. cerevisiae deletion strains, locus YMR058W, strain fet3, active compounds read low 1.02 | S. cerevisiae deletion strains, locus YMR078C, strain ctf18, active compounds read low 1.01 | S. cerevisiae deletion strains, locus YMR125W, strain sto1, active compounds read low 1.03 | S. cerevisiae deletion strains, locus YMR129W, active compounds read low 1.02 | S. cerevisiae deletion strains, locus YMR205C, strain PFK2, active compounds read low 1.02 | S. cerevisiae deletion strains, locus YMR223W, strain ubp8, active compounds read low 0.99 | S. cerevisiae deletion strains, locus YMR231W, strain pep5, active compounds read low 1.02 | S. cerevisiae deletion strains, locus YMR263W, strain SAP30, active compounds read low 1.01 | S. cerevisiae deletion strains, locus YMR307W, strain GAS1, active compounds read low 0.986 | S. cerevisiae deletion strains, locus YNL067W, strain RPL9B, active compounds read low 1.01 | S. cerevisiae deletion strains, locus YNL071W, strain lat1, active compounds read low 1.02 | S. cerevisiae deletion strains, locus YNL153C, strain GIM3, active compounds read low 1.03 | S. cerevisiae deletion strains, locus YNL183C, strain NPR1, active compounds read low 0.948 | S. cerevisiae deletion strains, locus YNL209W, strain ssb2, active compounds read low 1.02 | S. cerevisiae deletion strains, locus YNL233W, strain BNI4, active compounds read low 1.02 | S. cerevisiae deletion strains, locus YNL248C, strain rpa49, active compounds read low 0.998 | S. cerevisiae deletion strains, locus YNL250W, strain rad50, active compounds read low 1.01 | S. cerevisiae deletion strains, locus YNL271C, strain bni1, active compounds read low 1.01 | S. cerevisiae deletion strains, locus YNL298W, strain CLA4, active compounds read low 1.01 | S. cerevisiae deletion strains, locus YNL307C, strain MCK1, active compounds read low 1.02 | S. cerevisiae deletion strains, locus YNL322C, strain KRE1 (second series), active compounds read low 1.02 | S. cerevisiae deletion strains, locus YNL322C, strain KRE1, active compounds read low 1.01 | S. cerevisiae deletion strains, locus YNR049C, strain mso1, active compounds read low 1.02 | S. cerevisiae deletion strains, locus YNR052C, strain pop2, active compounds read low 0.996 | S. cerevisiae deletion strains, locus YOL006C, strain TOP1, active compounds read low 1.16 | S. cerevisiae deletion strains, locus YOL012C, strain htz1 1.12 | S. cerevisiae deletion strains, locus YOL147C, strain pex11, active compounds read low 1 | S. cerevisiae deletion strains, locus YOR001W, strain rrp6, active compounds read low 1.01 | S. cerevisiae deletion strains, locus YOR061W, strain CKA2, active compounds read low 1.01 | S. cerevisiae deletion strains, locus YOR069W, strain VPS5, active compounds read low 1.01 | S. cerevisiae deletion strains, locus YOR070C, strain gyp1, active compounds read low 1.02 | S. cerevisiae deletion strains, locus YOR080W, strain dia2, active compounds read low 1.03 | S. cerevisiae deletion strains, locus YOR083W, strain WHI5, active compounds read low 0.993 | S. cerevisiae deletion strains, locus YOR106W, strain vam3, active compounds read low 1.01 | S. cerevisiae deletion strains, locus YOR136W, strain idh2, active compounds read low 0.999 | S. cerevisiae deletion strains, locus YOR144C, strain elg1, active compounds read low 0.998 | S. cerevisiae deletion strains, locus YOR184W, strain ser1, active compounds read low 0.994 | S. cerevisiae deletion strains, locus YOR231W, strain MKK1, active compounds read low 0.959 | S. cerevisiae deletion strains, locus YOR265W, strain rbl2, active compounds read low 1.02 | S. cerevisiae deletion strains, locus YOR270C, strain vph1, active compounds read low 1.03 | S. cerevisiae deletion strains, locus YOR290C, strain snf2, active compounds read low 0.999 | S. cerevisiae deletion strains, locus YOR316C, strain cot1, active compounds read low 1.01 | S. cerevisiae deletion strains, locus YPL051W, strain arl3, active compounds read low 1.01 | S. cerevisiae deletion strains, locus YPL055C, strain LGE1, active compounds read low 1.03 | S. cerevisiae deletion strains, locus YPL078C, strain atp4, active compounds read low 1.01 | S. cerevisiae deletion strains, locus YPL106C, strain sse1, active compounds read low 1 | S. cerevisiae deletion strains, locus YPL240C, strain hsp82, active compounds read low 1.02 | S. cerevisiae deletion strains, locus YPL241C, strain CIN2, active compounds read low 1.01 | S. cerevisiae deletion strains, locus YPL256C, strain CLN2, active compounds read low 0.962 | S. cerevisiae deletion strains, locus YPR119W, strain clb2, active compounds read low 1.01 | S. cerevisiae deletion strains, locus YPR141C, strain kar3, active compounds read low 1.01 | S. cerevisiae deletion strains, locus YPR163C, strain tif3, active compounds read low 1 | S. cerevisiae deletion strains, locus YPR167C, strain met16, active compounds read low 1.02 | S. cerevisiae deletion strains, strain wtn01, active compounds read low 1.06 | S. cerevisiae strains, strain wild type, active compounds read low 1.01
